Seven molecules from PubChem BioAssay (Tox21) can be followed below.

Structures are written as SMILES. Inconclusive results are not listed. Activity calls are given as the source filed them. Unless noted, the call rests on the fitted dose curve; in most records, active means well fitted curve in the direction sought with a large enough effect in the repeat runs; inconclusive means weak or mixed curves; inactive means no such curve, though single readings can be large; an effect the other way counts as inactive or inconclusive.

The nature of test [1]: qHTS assay to identify small molecule antagonists of the thyroid receptor (TR) signaling pathway - cell viability counter screen (AID 743064). Further: nearly all actives have a fitted effect of over 50% in size. Summed up: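 GH3.TRE-Luc rat pituitary cells dosed after 4 hr plating, co-stimulated with T3 at 1 nM final, incubated 23.5 h at 37 C. Viability measured in the same wells by CellTiter-Fluor fluorescence after 30 min further at 37 C.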
On the technique in general: qHTS replaces the single test concentration by a dilution series.

The nature of test [2]: qHTS assay to identify small molecule antagonists of the thyroid receptor (TR) signaling pathway (AID 743065). Further: series mostly up to about 70 µM; nearly all actives have a fitted effect of over 55% in size. Summed up:
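GH3.TRE-Luc rat pituitary cells (two TREs driving luciferase) were dosed with compound, then stimulated with 1 nM T3 (final) for 23.5 h at 37 C. ONE-Glo luminescence was the read-out, with CellTiter-Fluor fluorescence as the cytotoxicity counter-screen.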

For test [3], the system named is thyroid hormone receptor (rat, GH3 cells). Nature of the test: qHTS assay to identify small molecule agonists of the thyroid receptor (TR) signaling pathway (AID 743066; calls by dose curve).
Test [4] concerns the target Estrogen receptor (Homo sapiens) (UniProt P03372). Description: qHTS assay to identify small molecule antagonists of the estrogen receptor alpha (ER-alpha) signaling pathway (AID 743069; active means well fitted curve in the direction sought with a large enough effect in the signal ratio in the repeat runs, not every such curve was filed as active; the % refers to the signal ratio). Summed up: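 In this cell-based reporter format, GripTite HEK293 cells harbouring ER-alpha-UAS-bla were grown overnight with 2% charcoal-stripped FBS, dosed with DMSO-dissolved compounds, then challenged with 17beta-estradiol. After 18 hr at 37C, beta-lactamase activity was detected by FRET fluorescence.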

A short description of test [5]: qHTS assay to identify small molecule antagonists of the estrogen receptor alpha (ER-alpha) signaling pathway - cell viability counter screen (AID 743074; calls by dose curve; further: nearly all actives have a fitted effect of over 45% in size).
For test [6], the target named is Estrogen receptor (Homo sapiens) (UniProt P03372). Nature of the test: qHTS assay to identify small molecule agonists of the estrogen receptor alpha (ER-alpha) signaling pathway (AID 743075; calls by dose curve).
Test [7] can be described thus: qHTS assay to identify small molecule antagonists of the estrogen receptor alpha (ER-alpha) signaling pathway using the BG1 cell line - cell viability counter screen (AID 743081).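 Further: compound given together with 17beta-estradiol as the ER stimulus; series mostly up to about 70 µM; nearly all actives have a fitted effect of over 45% in size.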
The next test deals with Aromatase (Homo sapiens) (UniProt P11511). Description: qHTS assay to identify aromatase inhibitors (AID 743083). Further: series mostly up to about 70 µM; nearly all actives have a fitted effect of over 55% in size.
Test [8] is described as follows: qHTS assay to identify aromatase inhibitors - cell viability counter screen (AID 743084).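 Further: cells stimulated with testosterone during compound exposure; nearly all actives have a fitted effect of over 55% in size.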
Test [9] deals with Aryl hydrocarbon receptor (Homo sapiens) (UniProt P35869). Description: qHTS assay to identify small molecule that activate the aryl hydrocarbon receptor (AhR) signaling pathway (AID 743085). Further: nearly all actives have a fitted effect of over 15% in size. Further: potency means the concentration at half of the fitted maximal effect.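 On activation: HG2L7.5c1 human HepG2 liver cells with stably integrated DRE-driven firefly reporter; series mostly up to about 70 µM.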 The procedure, abridged: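 HepG2 cells stably carrying a 20-DRE firefly luciferase reporter (HG2L7.5c1) treated with compound for 24 hr at 37C. Luciferase read by ONE-Glo luminescence, with CellTiter-Fluor viability read first.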

Test [10] can be described thus: qHTS assay to identify small molecule that activate the aryl hydrocarbon receptor (AhR) signaling pathway - cell viability counter screen (AID 743086). Further: series mostly up to about 70 µM; nearly all actives have a fitted effect of over 45% in size. Summed up:
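HepG2-AhR-luc (HG2L7.5c1) cells, 4000/well, treated 24 h at 37 C with compound; viability measured as CellTiter-Fluor fluorescence after 30 min in the same wells as the luciferase read.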

Test [11] deals with Peroxisome proliferator-activated receptor gamma (Homo sapiens) (UniProt P37231). Description: qHTS assay to identify small molecule agonists of the peroxisome proliferator-activated receptor gamma (PPARg) signaling pathway (AID 743094; active means well fitted activation curve with a large enough effect in the signal ratio in the repeat runs, not every such curve was filed as active; the % refers to the signal ratio). Summed up: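 Agonism was assessed in a beta-lactamase reporter system, HEK293H cells with a stably integrated UAS-bla construct under PPARg control; the 17 h treatment at 37C preceded a 1 h room-temperature FRET substrate read.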

For test [12] the target is unchanged. Description: qHTS assay to identify small molecule antagonists of the peroxisome proliferator-activated receptor gamma (PPARg) signaling pathway (AID 743191; calls by dose curve; further: series mostly up to about 63 µM; nearly all actives have a fitted effect of over 30% in size). Summed up:
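GeneBLAzer PPARg UAS-bla HEK293H cells, 5 h post-plating, exposed to compounds 17 h at 37C. LiveBLAzer B/G FRET substrate added for 1 h at room temperature; beta-lactamase reporter read by fluorescence intensity.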

The nature of test [13]: qHTS assay to identify small molecule antagonists of the peroxisome proliferator-activated receptor gamma (PPARg) signaling pathway - cell viability counter screen (AID 743194). Further: nearly all actives have a fitted effect of over 55% in size. As to conditions: Potency: co-treated with 50 nM rosiglitazone. The procedure, abridged:
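Cytotoxicity counter screen in PPARg-bla HEK293H cells, same wells as reporter assay. Compounds plus 50 nM rosiglitazone (final) for 17 h at 37 C, then viability read by CellTiter-Glo luminescence.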

Test [14] is described as follows: qHTS assay for small molecule agonists of the antioxidant response element (ARE) signaling pathway (AID 743202; active means well fitted activation curve with a large enough effect in the signal ratio in the repeat runs, not every such curve was filed as active; the % refers to the signal ratio). The procedure, abridged: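 HepG2 ARE-bla cells; 16 h treatment at 37 C; FRET-based beta-lactamase fluorescence read after 2 h substrate incubation at room temperature.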
A short description of test [15]: qHTS assay for small molecule agonists of the antioxidant response element (ARE) signaling pathway - cell viability counter screen (AID 743203; calls by dose curve; further: nearly all actives have a fitted effect of over 55% in size). The procedure, abridged: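 ATP content via CellTiter-Glo luminescence served as the viability measure. Cells: ARE-bla HepG2, 2,000 per well. Exposure: 16 hrs, 37C/5% CO2.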
A short description of test [16]: qHTS assay for small molecule activators of the heat shock response signaling pathway - cell viability counter screen (AID 743209). Further: nearly all actives have a fitted effect of over 50% in size. Summed up: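 Compounds dissolved in DMSO were added to overnight-plated HSE-bla HeLa cells and left 5 h at 37 C. Cell viability was quantified by luminescence using CellTiter-Glo.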
Test [17] can be described thus: qHTS assay for small molecule activators of the heat shock response signaling pathway (AID 743210; active means well fitted activation curve with a large enough effect in the signal ratio in the repeat runs, with a control signal flat, not every such curve was filed as active; the % refers to the signal ratio;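 further: HeLa cells with beta-lactamase reporter driven by heat shock elements; series mostly up to about 63 µM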). Summed up:
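Following overnight attachment, HSE-bla HeLa cells received test compounds for 5 h at 37 C; beta-lactamase activity was then detected via FRET substrate fluorescence.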

Test [18] has as its target Estrogen receptor (Homo sapiens) (UniProt P03372). Nature of the test: qHTS assay to identify small molecule agonists of the estrogen receptor alpha (ER-alpha) signaling pathway using the BG1 cell line (AID 743079). Further: nearly all actives have a fitted effect of over 20% in size.
Test [19] can be described thus: qHTS assay to identify small molecule antagonists of the estrogen receptor alpha (ER-alpha) signaling pathway using the BG1 cell line (AID 743080; calls by dose curve;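 further: BG1 cells stimulated with 17beta-estradiol alongside compound; series mostly up to about 70 µM; nearly all actives have a fitted effect of over 25% in size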). Summed up:
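BG1Luc4E2, endogenous ER-alpha, 4xERE-luc; 5 d charcoal-stripped FBS, phenol red free; 24 h plating; cpd + 17beta-estradiol 21.5 h, 37 C/5% CO2; CellTiter-Fluor viability 30 min, then ONE-Glo luciferase 30 min RT.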

Estrogen receptor (Homo sapiens), sequence (P03372 whole entry, looked up): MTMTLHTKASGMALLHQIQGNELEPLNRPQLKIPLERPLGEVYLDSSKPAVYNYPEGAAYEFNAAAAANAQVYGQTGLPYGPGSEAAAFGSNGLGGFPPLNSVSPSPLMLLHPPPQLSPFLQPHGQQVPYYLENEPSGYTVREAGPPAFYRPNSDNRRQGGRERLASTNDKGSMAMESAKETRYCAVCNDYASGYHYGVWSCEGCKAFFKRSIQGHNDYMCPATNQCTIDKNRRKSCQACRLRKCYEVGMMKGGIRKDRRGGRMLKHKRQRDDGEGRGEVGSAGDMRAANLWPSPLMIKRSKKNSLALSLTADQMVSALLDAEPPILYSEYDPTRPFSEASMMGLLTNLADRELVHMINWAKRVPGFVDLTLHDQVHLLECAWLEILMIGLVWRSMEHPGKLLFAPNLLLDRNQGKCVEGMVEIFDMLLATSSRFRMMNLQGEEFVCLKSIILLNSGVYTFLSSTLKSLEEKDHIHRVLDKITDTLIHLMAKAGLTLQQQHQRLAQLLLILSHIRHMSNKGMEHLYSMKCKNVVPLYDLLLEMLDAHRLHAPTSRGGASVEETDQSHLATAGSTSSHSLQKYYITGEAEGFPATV
Aryl hydrocarbon receptor (Homo sapiens), sequence (P35869 whole entry, looked up): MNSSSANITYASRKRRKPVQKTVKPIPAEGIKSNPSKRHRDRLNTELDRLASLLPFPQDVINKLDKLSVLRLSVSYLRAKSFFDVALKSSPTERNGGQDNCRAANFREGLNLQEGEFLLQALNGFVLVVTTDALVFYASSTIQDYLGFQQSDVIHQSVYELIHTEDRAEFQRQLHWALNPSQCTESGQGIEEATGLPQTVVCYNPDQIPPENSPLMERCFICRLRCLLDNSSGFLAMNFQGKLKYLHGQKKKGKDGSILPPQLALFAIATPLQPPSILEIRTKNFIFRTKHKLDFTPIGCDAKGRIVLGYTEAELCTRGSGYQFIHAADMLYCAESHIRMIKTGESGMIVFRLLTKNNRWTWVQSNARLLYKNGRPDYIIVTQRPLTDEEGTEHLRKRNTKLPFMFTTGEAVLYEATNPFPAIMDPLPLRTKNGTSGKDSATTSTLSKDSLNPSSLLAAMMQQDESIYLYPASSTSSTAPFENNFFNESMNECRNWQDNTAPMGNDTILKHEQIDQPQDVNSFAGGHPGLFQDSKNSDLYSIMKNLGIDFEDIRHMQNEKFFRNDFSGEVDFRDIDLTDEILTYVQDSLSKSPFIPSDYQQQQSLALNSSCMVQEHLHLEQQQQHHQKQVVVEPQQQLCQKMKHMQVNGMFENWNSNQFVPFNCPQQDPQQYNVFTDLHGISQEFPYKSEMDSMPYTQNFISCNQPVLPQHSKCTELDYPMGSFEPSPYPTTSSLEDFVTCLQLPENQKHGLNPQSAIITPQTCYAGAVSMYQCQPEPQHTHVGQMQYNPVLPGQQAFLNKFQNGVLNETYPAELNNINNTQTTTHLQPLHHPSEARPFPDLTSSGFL
Peroxisome proliferator-activated receptor gamma (Homo sapiens), sequence (P37231 whole entry, looked up): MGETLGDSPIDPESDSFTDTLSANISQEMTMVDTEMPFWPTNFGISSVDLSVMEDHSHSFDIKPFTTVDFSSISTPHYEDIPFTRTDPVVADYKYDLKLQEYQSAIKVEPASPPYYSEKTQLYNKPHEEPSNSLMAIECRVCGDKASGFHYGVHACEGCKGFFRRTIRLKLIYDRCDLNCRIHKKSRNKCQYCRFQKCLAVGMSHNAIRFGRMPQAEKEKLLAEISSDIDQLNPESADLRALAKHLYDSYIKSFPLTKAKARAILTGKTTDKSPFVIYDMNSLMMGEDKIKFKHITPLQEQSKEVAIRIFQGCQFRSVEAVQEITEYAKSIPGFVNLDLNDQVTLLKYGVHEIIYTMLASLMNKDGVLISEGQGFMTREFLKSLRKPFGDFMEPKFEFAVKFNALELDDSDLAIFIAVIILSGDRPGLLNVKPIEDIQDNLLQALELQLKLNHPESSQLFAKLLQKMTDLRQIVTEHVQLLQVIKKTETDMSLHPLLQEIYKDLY
Aromatase (Homo sapiens), sequence (P11511 whole entry, looked up): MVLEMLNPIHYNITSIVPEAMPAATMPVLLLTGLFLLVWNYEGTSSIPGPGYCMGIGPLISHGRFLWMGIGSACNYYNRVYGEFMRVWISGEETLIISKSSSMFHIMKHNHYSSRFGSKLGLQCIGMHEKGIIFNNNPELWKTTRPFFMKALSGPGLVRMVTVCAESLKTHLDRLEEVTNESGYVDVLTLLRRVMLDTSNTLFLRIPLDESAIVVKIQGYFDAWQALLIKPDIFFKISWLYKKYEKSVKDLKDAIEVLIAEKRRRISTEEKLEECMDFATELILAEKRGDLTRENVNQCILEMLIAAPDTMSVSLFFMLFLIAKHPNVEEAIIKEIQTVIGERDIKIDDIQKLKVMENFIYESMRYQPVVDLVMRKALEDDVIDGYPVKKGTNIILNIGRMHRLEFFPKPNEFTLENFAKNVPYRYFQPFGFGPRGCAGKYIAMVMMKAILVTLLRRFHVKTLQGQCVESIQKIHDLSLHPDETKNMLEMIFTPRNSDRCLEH

`O=[N+]([O-])O[C@H]1CO[C@H]2[C@@H]1OC[C@H]2O[N+](=O)[O-]`: the Potency result in test [1], in test [2], in [3], in test [4], in [5] and in [6] was “inactive” each time. The Potency result (in [7]; with Aromatase (Homo sapiens); in test [8]; in [9]; in test [10]; in test [11]) was “inactive” throughout. Further, the Potency result in [12], in test [13], in test [14], in [15], in test [16] and in test [17] was “inactive” throughout.
With `Oc1cccc(Cl)c1`, the Potency result in test [1], in [2], in test [3], in test [5], in test [6] and in test [18] was “inactive” throughout. Further, the Potency result (in [19]; in test [7]; with Aromatase (Homo sapiens); in test [8]; in test [9]; in [10]) was “inactive” each time. Further, the Potency entry in test [11], in test [12], in test [13], in test [14], in test [15] and in [16] was “inactive” in each case.
In the case of `COc1ccc(C(O)(c2cncnc2)C2CC2)cc1` (stereo not given), the Potency entry in test [1], in [2], in test [3], in [5], in test [6] and in [18] was “inactive” in each case. For the same molecule, the Potency entry (in test [19]; in test [7]; with Aromatase (Homo sapiens); in [8]; in [9]; in test [10]) was “inactive” each time. Besides, the Potency entry in [11], in test [13], in [14], in test [15] and in [17] was “inactive” throughout.
With `CCOP(=O)(O)C(N)=O`, the Potency entry in [1], in [2], in [3], in test [5], in test [6] and in [18] was “inactive” in each case. The Potency entry (in test [19]; in test [7]; in the test with Aromatase (Homo sapiens); in test [8]; in test [9]; in test [10]) was “inactive” each time. Further, the Potency entry in test [11], in [12], in test [13], in [14], in [15] and in test [16] was “inactive” in each case. Moreover, in test [17], the Potency result is “inactive”.
Take `CCOP(=S)(OCC)Oc1ccc(S(C)=O)cc1` (stereo not given): the Potency result in test [1], in test [2], in test [3], in test [5], in test [6] and in [18] was “inactive” throughout. In addition, the Potency entry (in [19]; in test [7]; with Aromatase (Homo sapiens); in test [8]; in test [10]; in test [11]) was “inactive” in each case. Also, the Potency result in test [12], in test [13], in [14], in test [15], in [16] and in test [17] was “inactive” throughout. In [9], the Potency was 10.9 µM (active).
As to `Clc1ccc2ccccc2c1`, the Potency result in test [1], in [2], in [3], in test [4], in test [5] and in [6] was “inactive” throughout. The Potency entry (in [19]; in test [7]; in the test with Aromatase (Homo sapiens); in test [8]; in test [10]; in test [13]) was “inactive” in each case. Besides, the Potency result in [14], in test [15], in test [16] and in [17] was “inactive” throughout.
As for `OCC1CO1` (stereo not given), the Potency entry in test [1], in [2], in test [3], in [5], in test [6] and in test [18] was “inactive” in each case. Besides, the Potency entry (in test [19]; in [7]; with Aromatase (Homo sapiens); in test [8]; in test [9]; in test [10]) was “inactive” throughout. Further, the Potency result in test [11], in test [13], in [14], in test [15], in test [16] and in [17] was “inactive” each time.
